The values below come from PubChem BioAssay.

One test has as its target Albumin (Bos taurus) (UniProt P02769). Description: compounds binding labelled BSA control protein – biochemical, small-molecule microarray, Alexa647 label, 635/667 nm fluorescence, artefact control for SMM control protein annotation, profiling panel (AID 1118).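 Further: score merges 667 nm emission intensity and signal-to-noise per printed compound spot.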 To be noted: BSA-A647 binding, fluorescence 635 nm, higher = more signal.
The nature of test [1]: probe aXIP binding to arrayed compounds – biochemical, NeuroSMM set, 635/667 nm fluorescence, primary screen (AID 1119).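 Further: probe is the protein aXip251-270 applied at 1 µg/mL to compound-printed slides; binding of probe to printed compounds measured as 667 nm fluorescence plus signal to noise.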 To be noted: small-molecule microarray, higher = more signal, called active from +8 up or from −8 down.
Test [2] is described as follows: probe aNOTCH3 binding on compound microarray – biochemical, small-molecule microarray, 635/667 nm fluorescence, primary screen (AID 1120).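 Further: probe is a biotin-tagged antibody raised against NOTCH3 rather than NOTCH3 protein; score merges spot fluorescence near 667 nm with spot signal to noise.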 To be noted: higher = more signal.
The nature of test [3]: probe aNOTCH2 binding on compound microarray – biochemical, small-molecule microarray, 635/667 nm fluorescence, primary screen (AID 1121).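 Further: score merges feature fluorescence read at 667 nm with its signal to noise.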 The note with it: higher = more signal.
For test [4], the target named is Carbonic anhydrase 2 (Homo sapiens) (UniProt P00918). The experiment in a line: compounds binding carbonic anhydrase 2 – biochemical, small-molecule microarray, Alexa647-labelled CAII, profiling panel (AID 1122). The note with it: CAII-A647 binding fluorescence, higher = more signal.
Test [5] in a line: COS7 lysate on small-molecule microarray, probe aHis, 635 nm (AID 1123).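 Further: z-score combines 667nm fluorescence intensity with signal-to-noise per printed compound spot.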 To be noted: COS7 cell lysate, fluorescence, higher = more signal.
The nature of test [6]: probe aLAP1 signal on lysate-treated microarray – cell lysate, small-molecule microarray, COS7 lysate, primary screen (AID 1124).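 Further: lysate comes from COS7 cells expressing LAP1 and is applied at 0.3 µg/mL; score merges spot fluorescence near 667 nm with signal-to-noise over triplicate slides.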 To be noted: probe aLAP1, fluorescence, higher = more signal.
Another test relates to Sam68 (KHDRBS1). Description: compounds binding KHDRBS1 protein – biochemical, small-molecule microarray, 635 nm fluorescence, primary screen (AID 1125).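 Further: score merges 667 nm channel intensity with signal to noise over triplicate slides.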 The note with it: higher = more signal.
Test [7] deals with Chordin-like protein 2 (CHRDL2). The experiment in a line: compounds binding chordin-like 2 – biochemical, small-molecule microarray, 635 nm fluorescence, primary screen (AID 1126).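 Further: printed compound slides probed with Chrdl2 protein at 4 µg/mL for 1 h at 4 C; score merges 667 nm emission intensity with signal to noise over three replicate slides.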 The note with it: fluorescence 635 nm, higher = more signal.
Test [8] deals with Concanavalin-A (Canavalia ensiformis) (UniProt P02866). Description: compounds binding concanavalin A lectin – biochemical, small-molecule microarray, Alexa647 label, 635 nm, artefact control for SMM control protein annotation, primary screen (AID 1127).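 Further: z combines 667 nm emission intensity with signal-to-noise across three replicate slides.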 The note with it: ConA-A647 binding fluorescence, higher = more signal.
Test [9] can be described thus: compounds binding Alexa647 anti-His antibody – biochemical, small-molecule microarray, 635 nm fluorescence, artefact control for SMM control protein annotation, primary screen (AID 1128).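 Further: score merges feature fluorescence with signal-to-noise for each printed compound spot.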 The note with it: higher = more signal.
The subject of test [10] is Human papillomavirus type 1a E7 protein (residues 1-88). Description: HPV1a E7 small-molecule binders, primary screen, biochemical, small-molecule microarray, residues 1-88, 635 nm (AID 1129). The note with it: small-molecule microarray binding, fluorescence 635 nm; higher = more signal.
For test [11], the target named is Focal adhesion kinase 1 (Homo sapiens) (UniProt Q05397). The experiment in a line: PTK2 protein binding on printed compound slides – biochemical, small-molecule microarray, 635/667 nm fluorescence, BSA, DTT, primary screen (AID 1130).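 Further: composite of spot emission at 667 nm and signal to noise over triplicate slides.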 The note with it: 635 nm fluorescence, higher = more signal.
In test [12] the test system is Fibrinogen (Alexa647-labelled). The experiment in a line: Alexa647-fibrinogen binding to printed small molecules – biochemical, small-molecule microarray, 635/667 nm fluorescence, artefact control for SMM control-protein annotation, profiling panel (AID 1131).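 Further: z-score merges 667 nm fluorescence with per-spot signal-to-noise over triplicate slides.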 To be noted: fibrinogen-A647 binding fluorescence, higher = more signal.
Test [13] deals with Follistatin (Homo sapiens) (UniProt P19883). Description: FST protein binding to printed compounds – biochemical, small-molecule microarray, 635/667 nm fluorescence, primary screen (AID 1132). To be noted: 635 nm fluorescence, higher = more signal.
Test [14] deals with Fibroblast growth factor 2 (Homo sapiens) (UniProt P09038). The experiment in a line: basic fibroblast growth factor binding to printed compounds – biochemical, small-molecule microarray, 635/667 nm fluorescence, primary screen (AID 1133). To be noted: FGF2, fluorescence 635/667, higher = more signal.
Test [15] in a line: JC-1 mitochondrial potential readout, lung cancer cells – cell-based, A549, JC-1 fluorescence, basal, 24 h, 100 nL, profiling panel (AID 1138).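 Further: A549 lung adenocarcinoma cells under basal conditions with no added stimulus; test concentration not given here.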 To be noted: higher = more signal.
The next test relates to Lefty1. The experiment in a line: Lefty1 protein binding to printed compounds – biochemical, small-molecule microarray, 635/667 nm fluorescence, primary screen (AID 1139). To be noted: fluorescence 635/667, higher = more signal.
For test [16], the system named is wheat germ agglutinin (Triticum aestivum), Alexa647-labelled. The experiment in a line: Alexa647-WGA lectin binding to printed small molecules – biochemical, small-molecule microarray, 635/667 nm fluorescence, artefact control for SMM control-protein annotation, profiling panel (AID 1140).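 Further: score merges 667 nm feature emission with signal to noise over triplicate slides.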 To be noted: WGA-A647 binding, 635 nm fluorescence, higher = more signal.
For test [17], the target named is Luciferin 4-monooxygenase (Photinus pyralis) (UniProt P08659). The experiment in a line: inhibition of purified Photinus pyralis luciferase – biochemical, luminescence, purified enzyme, 2006 set, primary screen (AID 1141).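 Further: cell-free assay with purified firefly luciferase at 100 ng per well in PBS; test concentration not given here.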 The note with it: purified firefly luciferase, SteadyGlo luminescence, 30 min; higher = more signal, called active from +8 up or from −8 down.

Activity calls are given as the source filed them.

Follistatin (Homo sapiens), sequence (P19883 whole entry, looked up): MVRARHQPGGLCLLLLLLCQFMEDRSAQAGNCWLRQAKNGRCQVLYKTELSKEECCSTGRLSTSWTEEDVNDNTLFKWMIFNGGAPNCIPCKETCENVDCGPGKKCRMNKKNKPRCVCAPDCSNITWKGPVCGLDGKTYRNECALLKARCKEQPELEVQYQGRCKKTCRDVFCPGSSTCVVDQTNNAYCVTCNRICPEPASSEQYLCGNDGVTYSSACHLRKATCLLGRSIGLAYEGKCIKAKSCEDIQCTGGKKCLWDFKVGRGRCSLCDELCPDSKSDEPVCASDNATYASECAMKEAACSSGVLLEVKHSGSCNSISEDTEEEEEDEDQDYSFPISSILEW
Fibroblast growth factor 2 (Homo sapiens), sequence (P09038 whole entry, looked up): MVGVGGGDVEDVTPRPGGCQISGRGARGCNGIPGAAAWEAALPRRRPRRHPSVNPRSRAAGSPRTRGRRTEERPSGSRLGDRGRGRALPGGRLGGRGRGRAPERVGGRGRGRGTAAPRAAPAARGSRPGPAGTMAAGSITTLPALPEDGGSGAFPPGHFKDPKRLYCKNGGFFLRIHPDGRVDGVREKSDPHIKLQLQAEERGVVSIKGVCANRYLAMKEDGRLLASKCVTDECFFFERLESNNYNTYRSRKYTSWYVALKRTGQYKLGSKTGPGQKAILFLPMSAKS
Concanavalin-A (Canavalia ensiformis), sequence (P02866 whole entry, looked up): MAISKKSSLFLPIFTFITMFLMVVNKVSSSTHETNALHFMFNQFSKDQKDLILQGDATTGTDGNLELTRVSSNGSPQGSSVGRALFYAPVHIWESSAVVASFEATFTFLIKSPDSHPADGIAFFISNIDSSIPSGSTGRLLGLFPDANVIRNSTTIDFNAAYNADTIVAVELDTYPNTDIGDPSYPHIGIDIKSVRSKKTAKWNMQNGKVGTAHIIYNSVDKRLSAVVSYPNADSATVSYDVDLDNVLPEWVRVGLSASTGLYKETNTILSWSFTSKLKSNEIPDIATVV
Focal adhesion kinase 1 (Homo sapiens), sequence (Q05397 whole entry, looked up): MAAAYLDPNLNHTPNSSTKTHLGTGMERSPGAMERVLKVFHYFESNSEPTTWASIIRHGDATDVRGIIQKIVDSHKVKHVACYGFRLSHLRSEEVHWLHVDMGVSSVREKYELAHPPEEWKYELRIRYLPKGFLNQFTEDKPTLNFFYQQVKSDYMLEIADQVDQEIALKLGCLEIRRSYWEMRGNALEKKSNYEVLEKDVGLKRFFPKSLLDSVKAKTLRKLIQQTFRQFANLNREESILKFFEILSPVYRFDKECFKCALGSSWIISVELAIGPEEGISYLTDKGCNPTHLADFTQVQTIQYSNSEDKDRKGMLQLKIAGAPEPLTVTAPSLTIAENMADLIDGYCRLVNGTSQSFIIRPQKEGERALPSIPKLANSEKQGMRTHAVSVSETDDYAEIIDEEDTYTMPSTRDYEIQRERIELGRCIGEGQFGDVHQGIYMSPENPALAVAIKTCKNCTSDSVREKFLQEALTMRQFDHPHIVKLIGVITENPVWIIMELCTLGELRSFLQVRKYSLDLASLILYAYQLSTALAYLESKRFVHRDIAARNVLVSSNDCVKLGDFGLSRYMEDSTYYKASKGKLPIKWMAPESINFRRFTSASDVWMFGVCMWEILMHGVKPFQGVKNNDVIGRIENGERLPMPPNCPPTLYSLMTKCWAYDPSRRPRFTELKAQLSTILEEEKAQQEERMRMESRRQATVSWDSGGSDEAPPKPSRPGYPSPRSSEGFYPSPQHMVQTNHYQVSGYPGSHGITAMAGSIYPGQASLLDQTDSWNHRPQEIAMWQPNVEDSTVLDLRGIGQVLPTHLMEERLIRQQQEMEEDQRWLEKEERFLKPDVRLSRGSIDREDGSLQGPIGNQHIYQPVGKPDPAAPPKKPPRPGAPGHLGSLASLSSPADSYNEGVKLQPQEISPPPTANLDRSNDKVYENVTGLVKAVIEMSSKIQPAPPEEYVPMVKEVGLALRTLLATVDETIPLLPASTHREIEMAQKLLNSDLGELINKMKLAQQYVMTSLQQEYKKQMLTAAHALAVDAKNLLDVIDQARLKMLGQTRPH
Luciferin 4-monooxygenase (Photinus pyralis), sequence (P08659 whole entry, looked up): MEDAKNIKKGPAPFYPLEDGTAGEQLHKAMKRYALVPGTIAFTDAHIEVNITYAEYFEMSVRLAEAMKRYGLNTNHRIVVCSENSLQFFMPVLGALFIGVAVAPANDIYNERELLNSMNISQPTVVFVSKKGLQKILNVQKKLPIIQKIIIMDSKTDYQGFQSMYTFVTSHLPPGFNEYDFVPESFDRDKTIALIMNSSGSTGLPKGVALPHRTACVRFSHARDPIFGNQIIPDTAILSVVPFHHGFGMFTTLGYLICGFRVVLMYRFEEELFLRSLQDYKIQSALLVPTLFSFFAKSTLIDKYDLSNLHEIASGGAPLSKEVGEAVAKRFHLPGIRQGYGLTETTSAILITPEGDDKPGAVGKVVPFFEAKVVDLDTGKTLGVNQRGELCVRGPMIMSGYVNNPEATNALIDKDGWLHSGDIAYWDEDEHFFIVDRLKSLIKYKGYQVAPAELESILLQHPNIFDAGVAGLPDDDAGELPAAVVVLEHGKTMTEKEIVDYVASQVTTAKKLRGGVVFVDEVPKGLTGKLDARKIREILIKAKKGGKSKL
Albumin (Bos taurus), sequence (P02769 whole entry, looked up): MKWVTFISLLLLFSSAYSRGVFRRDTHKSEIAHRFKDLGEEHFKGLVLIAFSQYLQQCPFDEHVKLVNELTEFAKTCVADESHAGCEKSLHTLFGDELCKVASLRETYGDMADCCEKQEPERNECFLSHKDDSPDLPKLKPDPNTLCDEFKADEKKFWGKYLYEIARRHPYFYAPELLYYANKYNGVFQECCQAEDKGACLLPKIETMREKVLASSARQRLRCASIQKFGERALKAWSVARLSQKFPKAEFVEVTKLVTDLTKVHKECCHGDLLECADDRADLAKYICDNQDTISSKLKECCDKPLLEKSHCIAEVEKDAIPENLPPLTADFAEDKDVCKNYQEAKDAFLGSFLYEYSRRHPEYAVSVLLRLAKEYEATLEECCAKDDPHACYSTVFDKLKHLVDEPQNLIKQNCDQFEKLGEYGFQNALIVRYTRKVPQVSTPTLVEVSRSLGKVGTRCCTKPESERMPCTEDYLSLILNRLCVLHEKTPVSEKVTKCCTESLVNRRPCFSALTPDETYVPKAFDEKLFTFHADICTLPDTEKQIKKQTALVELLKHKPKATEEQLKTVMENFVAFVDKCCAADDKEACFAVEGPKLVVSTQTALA

With `COc1ccc([Si](C)(C)[C@H]2[C@H](CC(=O)N(CCO)Cc3ccccc3)O[C@@]3(C(=O)N(Cc4cccc(N5CCCCC5=O)c4)c4ccccc43)[C@@H]2C)cc1`, the composite z-score with Albumin (Bos taurus) was 0.124; in test [2], 0.401; in test [3], -0.131; in test [4], 0.235; in [5] it was 0.681; in [6], 0.825. Further, the composite z-score in the test with Sam68 (KHDRBS1) turned out to be 0.732; in [7], 0.877; in test [8], 0.72; in [9] it was 1.13; in [10], 0.694; in test [11] it was 0.18. The composite z-score came out at 0.267 in test [12]; 0.724 in [13]; 1.23 in test [14]; 0.931 in the test with Lefty1; 0.311 in test [16]. Besides, in [1], the composite Z-score is 1.12 (inactive). The z-score in test [15] is -0.153; in [17] it was -1.55 (inactive).

For `C=CCC(OC(C)=O)[C@@H]1[C@@H](N(Cc2ccc(-c3ccccc3)cc2)C(=O)Cc2ccc(OC)cc2)c2cc(OCCCO)ccc2N1C(=O)Cc1ccc(OC)cc1` (stereo not given in full), the composite z-score in the test with Albumin (Bos taurus) was -0.0621; in [2], 0.464; in [3], 0.146; in test [4] it was 0.306; in test [5], 0.248; in test [6], 0.302. For the same compound, the composite z-score is 0.0538 in the test on Sam68 (KHDRBS1); 0.235 in test [7]; -0.0563 in test [8]; 0.271 in test [9]; 0.0716 in test [10]; 1.78 in [11]. For the same compound, the composite z-score is 0.513 in test [12]; 0.7 in [13]; 0.0471 in [14]; 0.161 in the test on Lefty1; 0.365 in test [16]. For the same compound, the composite Z-score in test [1] was 0.445 (inactive). For the same compound, the z-score in [15] was 0.462; in test [17] it was 0.355 (inactive).

As to `CCCCN1CC=CC23O[C@@H]4/C=C\CCC(C)OC(=O)C4[C@H]2C(=O)N(CCO)[C@@H]3C1=O` (stereo not given in full), the composite z-score was 0.197 in the test with Albumin (Bos taurus); -0.0745 in test [2]; -0.101 in test [3]; 0.97 in test [4]; 2.47 in test [5]; 1.49 in test [6]. The composite z-score is 0.852 in the test on Sam68 (KHDRBS1); -0.789 in test [7]; -0.833 in test [8]; 3.24 in test [9]; -0.424 in test [10]; 0.548 in test [11]. In addition, the composite z-score is -1.18 in test [12]; -0.531 in test [13]; -1.49 in test [14]; 0.0422 in the test on Lefty1; -0.169 in [16]. Besides, in [1], the composite Z-score was 2.55 (inactive). In addition, the z-score in test [15] is -0.145; in test [17] it was 1.1 (inactive).

For the compound `O=C1NC(=O)C2C1C=CC(C(O)C(O)CO)N2Nc1ccccn1` (stereo not given), the composite z-score with Albumin (Bos taurus) is 0.319; in test [2] it was 0.0026; in test [3], -0.207; in test [4], 0.315; in [5] it was 0.344; in test [6] it was 0.635. Besides, the composite z-score in the test with Sam68 (KHDRBS1) is 0.523; in [7], 0.105; in test [8], 0.932; in [9] it was 0.37; in [10], 0.434; in test [11], -0.201. The composite z-score is 0.485 in test [12]; 0.176 in [13]; -0.0885 in [14]; 0.0364 in the test on Lefty1; 0.333 in test [16]. The composite Z-score in [1] is 0.035 (inactive). Moreover, the z-score in test [15] is 0.767; in test [17], -1.41 (inactive).

As to `O=C/C=C/c1ccc(-c2ccccc2)cc1`, the composite z-score was -1.04 in the test with Albumin (Bos taurus); -0.172 in [2]; -0.0843 in test [3]; -0.202 in [4]; -0.327 in test [5]; 1.35 in test [6]. In addition, the composite z-score in the test on Sam68 (KHDRBS1) was -0.789; in [7], 0.438; in test [8] it was -0.518; in test [9] it was -0.221; in test [10], -0.142; in test [11], -0.164. Further, the composite z-score is -0.964 in test [12]; 0.276 in test [13]; -0.377 in test [14]; -0.155 in the test with Lefty1; -0.484 in test [16]. In addition, in test [1], the composite Z-score is -0.646 (inactive). Besides, the z-score in test [15] is 0.294; in test [17] it was 0.0686 (inactive).
